In PubChem BioAssay one finds growth inhibition, inhibition and outcome data, which are given here for 19 molecules.

The nature of experiment [1]: antimalarial activity against Dd2 strain (AID 2302;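 active means growth inhibition above 50% at the single 2 µM test dose, taken to imply half-maximal potency below 2 µM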;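 further: 0% = DMSO untreated growth and 100% = chloroquine plus artemisinin killed control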). The following applies: P. falciparum Dd2 in RBCs, LDH growth readout, 72 h; at 2 µM; active compounds read high.
A short description of experiment [2]: human hepatoma cell viability loss – ATP luminescence, cytotoxicity control for P. falciparum antimalarial project, primary screen (AID 2303;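 active means inhibition above 50%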;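 further: 0% = DMSO wells and 100% = digitonin-killed cells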). Conditions: HepG2 viability, 24-48 h, at 10 µM, active compounds read high.
The target of experiment [3] is L-lactate dehydrogenase (Plasmodium falciparum (isolate CDC / Honduras)) (UniProt Q27743). As to the kind of experiment: PfLDH activity inhibition – cell lysate, 3D7 strain, counter-screen for P. falciparum growth inhibition project (AID 2304).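 Further: 0% = vehicle and 100% = reference inhibitor.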 Conditions: P. falciparum 3D7 crude extract, LDH APAD/NBT absorbance; at 2 µM; active compounds read high. In general terms: A counterscreen serves to expose hits that act by an unwanted route or on another target.

Experiment [4] in a line: inhibition of 3D7 malaria parasite growth – strain 3D7 (AID 2306).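 Further: 0% = DMSO wells and 100% = chloroquine plus artemisinin control wells.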 The following applies: P. falciparum 3D7 erythrocytic growth, LDH absorbance, 72 h; at 2 µM; active compounds read high.
The target of experiment [5] is Calcium-dependent protein kinase 1 (Plasmodium falciparum (isolate 3D7)) (UniProt P62344). Briefly: PfCDPK1 kinase inhibitors, biochemical, TCAMS library (AID 1159585; cut-off not given, nearly all actives have IC50 up to about 0.98 µM;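 further: inhibitors leave more ATP so luminescence rises with inhibition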). Conditions: recombinant PfCDPK1, Kinase-Glo ATP depletion luminescence. On the technique in general: In Kinase-Glo more light means more ATP remaining.
The target in experiment [6] is Plasmodium falciparum protein kinase 6 (PK6, PF3D7_1337100) (UniProt Q8IDW1). Briefly: PfPK6 kinase inhibitors, biochemical, TCAMS library (AID 1159586). The following applies: recombinant PfPK6, Kinase-Glo ATP depletion luminescence.
Experiment [7] deals with Protein kinase 7 (PK7), Plasmodium falciparum 3D7 (PF3D7_0213400) (UniProt Q7YTF7). As to the kind of experiment: inhibition of Plasmodium PK7 catalytic activity – biochemical, TCAMS antimalarial set, Kinase-Glo luminescence (AID 1159587). The following applies: recombinant PfPK7, Kinase-Glo ATP depletion luminescence.
The target of experiment [8] is Calcium-dependent protein kinase 4 (Plasmodium falciparum (isolate 3D7)) (UniProt Q8IBS5). Briefly: PfCDPK4 kinase inhibitors, biochemical, TCAMS library (AID 1159588; cut-off not given, nearly all actives have IC50 up to about 0.91 µM). Conditions: recombinant PfCDPK4, Kinase-Glo ATP depletion luminescence.

A number with no mark means an inactive call. For some assays here: Potency and affinity values are given separately. Active and inactive are the calls of the source. Unless noted, how the calls were made is not given here.

As a reminder, the inhibition is the drop in the measured response relative to a control, in per cent.

Protein kinase 7 (PK7), Plasmodium falciparum 3D7 (PF3D7_0213400), sequence (Q7YTF7 1-343): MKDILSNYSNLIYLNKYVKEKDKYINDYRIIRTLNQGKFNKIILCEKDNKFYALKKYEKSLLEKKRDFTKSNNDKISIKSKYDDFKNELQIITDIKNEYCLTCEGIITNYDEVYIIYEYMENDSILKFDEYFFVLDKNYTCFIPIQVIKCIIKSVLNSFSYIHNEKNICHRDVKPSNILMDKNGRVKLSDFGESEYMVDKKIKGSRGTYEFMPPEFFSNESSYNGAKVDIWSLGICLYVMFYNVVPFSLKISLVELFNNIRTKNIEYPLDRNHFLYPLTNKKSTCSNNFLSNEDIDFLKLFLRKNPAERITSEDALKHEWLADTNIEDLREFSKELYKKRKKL
Plasmodium falciparum protein kinase 6 (PK6, PF3D7_1337100), sequence (Q8IDW1 1-305): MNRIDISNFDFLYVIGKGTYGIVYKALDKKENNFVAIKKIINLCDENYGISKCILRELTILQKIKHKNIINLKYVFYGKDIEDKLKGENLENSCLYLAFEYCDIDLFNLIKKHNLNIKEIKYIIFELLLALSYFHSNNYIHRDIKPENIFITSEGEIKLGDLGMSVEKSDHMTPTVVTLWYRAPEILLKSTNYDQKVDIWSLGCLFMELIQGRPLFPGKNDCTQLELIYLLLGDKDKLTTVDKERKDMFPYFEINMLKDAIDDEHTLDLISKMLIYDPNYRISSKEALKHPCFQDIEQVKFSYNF
L-lactate dehydrogenase (Plasmodium falciparum (isolate CDC / Honduras)), sequence (Q27743 whole entry, looked up): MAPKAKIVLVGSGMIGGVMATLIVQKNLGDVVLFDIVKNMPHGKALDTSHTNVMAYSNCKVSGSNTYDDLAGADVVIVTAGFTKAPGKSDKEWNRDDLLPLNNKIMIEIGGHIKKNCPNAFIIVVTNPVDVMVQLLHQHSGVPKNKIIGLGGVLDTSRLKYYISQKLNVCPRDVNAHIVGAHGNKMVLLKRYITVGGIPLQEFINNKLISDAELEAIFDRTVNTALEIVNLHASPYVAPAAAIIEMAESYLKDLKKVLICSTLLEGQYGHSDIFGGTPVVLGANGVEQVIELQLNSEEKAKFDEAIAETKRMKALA
Calcium-dependent protein kinase 4 (Plasmodium falciparum (isolate 3D7)), sequence (Q8IBS5 whole entry, looked up): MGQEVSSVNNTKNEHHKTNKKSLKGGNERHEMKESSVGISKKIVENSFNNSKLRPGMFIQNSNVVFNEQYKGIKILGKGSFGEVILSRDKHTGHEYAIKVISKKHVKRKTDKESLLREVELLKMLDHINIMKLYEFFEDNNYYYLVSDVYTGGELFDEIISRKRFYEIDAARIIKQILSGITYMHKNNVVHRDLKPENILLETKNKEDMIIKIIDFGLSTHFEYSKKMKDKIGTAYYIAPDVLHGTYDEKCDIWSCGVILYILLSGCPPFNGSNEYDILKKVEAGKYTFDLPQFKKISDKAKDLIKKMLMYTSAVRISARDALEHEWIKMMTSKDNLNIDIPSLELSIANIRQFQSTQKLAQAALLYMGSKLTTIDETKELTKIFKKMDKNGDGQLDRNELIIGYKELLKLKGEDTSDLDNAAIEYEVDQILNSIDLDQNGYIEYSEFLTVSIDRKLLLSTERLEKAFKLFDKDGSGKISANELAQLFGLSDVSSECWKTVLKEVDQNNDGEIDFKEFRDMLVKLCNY
Calcium-dependent protein kinase 1 (Plasmodium falciparum (isolate 3D7)), sequence (P62344 whole entry, looked up): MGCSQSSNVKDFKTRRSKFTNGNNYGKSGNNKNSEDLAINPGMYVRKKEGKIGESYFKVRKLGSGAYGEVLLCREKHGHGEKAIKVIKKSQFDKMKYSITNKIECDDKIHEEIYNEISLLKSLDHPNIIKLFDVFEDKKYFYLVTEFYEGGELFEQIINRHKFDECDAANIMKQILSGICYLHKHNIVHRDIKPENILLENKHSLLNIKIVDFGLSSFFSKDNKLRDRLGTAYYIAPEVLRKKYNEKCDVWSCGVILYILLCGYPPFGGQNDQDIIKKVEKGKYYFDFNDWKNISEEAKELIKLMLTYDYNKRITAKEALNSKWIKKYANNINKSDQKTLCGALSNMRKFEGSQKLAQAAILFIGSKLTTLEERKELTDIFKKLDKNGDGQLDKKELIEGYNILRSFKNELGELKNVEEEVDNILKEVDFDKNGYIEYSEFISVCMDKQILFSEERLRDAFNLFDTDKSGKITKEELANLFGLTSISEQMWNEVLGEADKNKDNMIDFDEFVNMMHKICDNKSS

In the case of `CC(C)(C)c1ccccc1OCCCON1C(N)=NC(N)=NC1(C)C`, the growth inhibition was 98% (active) in experiment [1] and 95% (active) in experiment [4]. Moreover, the figures for the inhibition in experiment [2] and in experiment [3] were 63% (active) and 5%, respectively. The result in experiment [5], in experiment [6], in experiment [7] and in experiment [8] was inactive.
Consider `CC1CCCN1Cc1ccc(-c2ccc3c(=O)cc(CCc4cccc(F)c4F)n(CC(=O)N(C)Cc4ccc(-c5ccc(C(F)(F)F)cc5)cc4)c3n2)cc1` (configuration not stated), for which the growth inhibition was 91% (active) in experiment [1] and 102% (active) in experiment [4]. Moreover, the inhibition in experiment [2] was 0%; in experiment [3], 3%. Further, the outcome in experiment [5], in experiment [6], in experiment [7] and in experiment [8] was inactive.
Regarding `O=C(Nc1ccc(F)cc1)NC1CCN(c2ccnc3ccccc23)C1` (configuration not stated), the growth inhibition is 2% in experiment [1] and 92% (active) in experiment [4]. In addition, the inhibition in experiment [2] is 9%; in experiment [3] it was -2%. Further, the outcome in experiment [5], in experiment [6], in experiment [7] and in experiment [8] was inactive.
Consider `COc1ccc2ncc(F)c(CCN3CCC(NCc4cc(F)c5c(c4)OCCO5)CC3)c2n1`, for which the growth inhibition was 67% (active) in experiment [1] and 100% (active) in experiment [4]. Besides, the values for the inhibition in experiment [2] and in experiment [3] were 15% and -5%, respectively. For the same molecule, the result in experiment [5], in experiment [6], in experiment [7] and in experiment [8] was inactive.
For `Cc1cccc2[nH]c(-c3cccc(-c4cccc(NC(=O)c5cnn6cccnc56)c4)c3)nc12`, the growth inhibition was 17% in experiment [1] and 101% (active) in experiment [4]. For the same molecule, the inhibition is 14% in experiment [2] and -3% in experiment [3]. The result in experiment [5], in experiment [6], in experiment [7] and in experiment [8] was inactive.
On to `O=C(Nc1ccc2c(c1)OCO2)NC1CCN(c2ccnc(NCc3ccc(F)cc3)n2)CC1`, for which the growth inhibition was 15% in experiment [1] and 88% (active) in experiment [4]. In addition, the results for the inhibition in experiment [2] and in experiment [3] were 33% and 3%, respectively. Besides, the outcome in experiment [5], in experiment [6], in experiment [7] and in experiment [8] was inactive.
As to `COc1cc2c(cc1OCCN1CCC(N3CCCC3)CC1)N(C(=O)/C=C/c1ccccc1Cl)CC2`, the values for the growth inhibition in experiment [1] and in experiment [4] were 68% (active) and 100% (active), respectively. The inhibition in experiment [2] was 38%; in experiment [3], -7%. Further, the outcome in experiment [5], in experiment [6], in experiment [7] and in experiment [8] was inactive.
For the molecule `Nc1nc(N)c2cc(CNc3ccc(Cl)c(Cl)c3)ccc2n1`, the growth inhibition in experiment [1] is 55% (active); in experiment [4] it was 93% (active). In addition, the inhibition in experiment [2] is 62% (active); in experiment [3] it was 5%. Moreover, the outcome in experiment [5], in experiment [6], in experiment [7] and in experiment [8] was inactive.
On to `COc1ccc2nccc([C@@H](O)CN3CCC(NC(=O)C(c4cc5ccccc5o4)N4CCN(c5ccccc5)CC4)CC3)c2c1` (some centres not stated), for which the growth inhibition in experiment [1] and in experiment [4] was 99% (active) in each case. Further, the results for the inhibition in experiment [2] and in experiment [3] were 19% and -2%, respectively. Further, the result in experiment [5], in experiment [6], in experiment [7] and in experiment [8] was inactive.
On to `c1ccc(C2CCC(N3CCC(N4CCN(c5ccccc5)CC4)CC3)CC2)cc1` (configuration not stated), for which the growth inhibition in experiment [1] was 34%; in experiment [4], 97% (active). For the same molecule, the results for the inhibition in experiment [2] and in experiment [3] were 6% and -3%, respectively. Moreover, the result in experiment [5], in experiment [6], in experiment [7] and in experiment [8] was inactive.
As to `CC(CCc1ccccc1)NCC(O)c1cccc([N+](=O)[O-])c1` (configuration not stated), the growth inhibition in experiment [1] was 98% (active); in experiment [4], 97% (active). Moreover, the inhibition in experiment [2] is -2%; in experiment [3], 1%. Besides, the outcome in experiment [5], in experiment [6], in experiment [7] and in experiment [8] was inactive.
Take `COC(=O)c1cc(NC(=O)Nc2ccc(Cn3ncc(N4CCCNCC4)c(Cl)c3=O)cc2)cc(C(=O)OC)c1`: the growth inhibition in experiment [1] is 90% (active); in experiment [4], 96% (active). Further, the inhibition in experiment [2] was -3%; in experiment [3], 3%. Further, the outcome in experiment [5], in experiment [6], in experiment [7] and in experiment [8] was inactive.
On to `CN1CCc2cc(NS(=O)(=O)c3ccc(-c4ccc(Cl)s4)cc3)c(N3CCCCC3)cc2CC1`, for which the growth inhibition in experiment [1] is 29%; in experiment [4], 98% (active). In addition, the inhibition in experiment [2] was 14%; in experiment [3], 3%. In addition, the outcome in experiment [5], in experiment [6], in experiment [7] and in experiment [8] was inactive.
Turning to `CCCCCCCc1c(C)[nH]c2ccccc2c1=O`, the growth inhibition in experiment [1] was 96% (active); in experiment [4] it was 98% (active). The inhibition in experiment [2] was -14%; in experiment [3] it was -7%. Moreover, the outcome in experiment [5], in experiment [6], in experiment [7] and in experiment [8] was inactive.
For `COc1ccc2c(c1)CCCC2NCCCCNC(=O)c1ccc(NC(=O)c2ccc(Cl)cc2)cc1` (configuration not stated), the values for the growth inhibition in experiment [1] and in experiment [4] were 49% and 100% (active), respectively. Besides, the inhibition in experiment [2] was 27%; in experiment [3] it was -7%. Besides, the result in experiment [5], in experiment [6], in experiment [7] and in experiment [8] was inactive.
Regarding `O=c1c2c([nH]c3cc(Cl)ccc13)CCCC2`, the growth inhibition in experiment [1] was 73% (active); in experiment [4], 96% (active). Moreover, the inhibition in experiment [2] is 33%; in experiment [3], 2%. Further, the result in experiment [5], in experiment [6], in experiment [7] and in experiment [8] was inactive.
`c1ccc2[nH]c(-c3ccc(-c4ccc(CNCC5CCCO5)cc4)s3)nc2c1` (configuration not stated): the growth inhibition was 87% (active) in experiment [1] and 101% (active) in experiment [4]. The inhibition in experiment [2] was 27%; in experiment [3] it was 4%. The result in experiment [5], in experiment [6], in experiment [7] and in experiment [8] was inactive.
As for `N#Cc1cccc(/C=C/C(=O)NC2CCC(CCN3CCc4ccc(-c5cnccn5)cc4CC3)CC2)c1` (configuration not stated), the growth inhibition in experiment [1] was 47%; in experiment [4], 93% (active). The inhibition in experiment [2] is 22%; in experiment [3], -1%. Besides, the result in experiment [5], in experiment [6], in experiment [7] and in experiment [8] was inactive.
For `COc1ccc(Cl)cc1NC(=O)CN(C)C(=O)c1cnn(-c2ccccc2)n1`, the growth inhibition in experiment [1] was 99% (active); in experiment [4], 102% (active). Moreover, the inhibition was -6% in experiment [2] and -2% in experiment [3]. The result in experiment [5], in experiment [6], in experiment [7] and in experiment [8] was inactive.
